Measured values from PubChem BioAssay (Tox21).
A number with no mark means an inactive call. The call rests on the fitted dose curve; in most records, active means well fitted inhibition curve with a large enough effect in the repeat runs (not every such curve was filed as active); inconclusive means weak or mixed curves; inactive means flat fitted curve, though single readings scatter.
On the % scale 0 is the no-effect control and ±100 the full control effect.

The compounds below were run against Thyrotropin-releasing hormone receptor (Homo sapiens) (UniProt P34981) (assay: qHTS assay to identify small molecule antagonists of the thyrotropin-releasing hormone receptor (TRHR) signaling pathway (AID 1346877)). Conditions: TRHR-HEK293, TRH-induced calcium fluorescence, antagonist mode; series mostly up to 51.3 µM; activity, negative = inhibition: at the top concentration.
Sequence of Thyrotropin-releasing hormone receptor (Homo sapiens) (P34981 whole entry, looked up): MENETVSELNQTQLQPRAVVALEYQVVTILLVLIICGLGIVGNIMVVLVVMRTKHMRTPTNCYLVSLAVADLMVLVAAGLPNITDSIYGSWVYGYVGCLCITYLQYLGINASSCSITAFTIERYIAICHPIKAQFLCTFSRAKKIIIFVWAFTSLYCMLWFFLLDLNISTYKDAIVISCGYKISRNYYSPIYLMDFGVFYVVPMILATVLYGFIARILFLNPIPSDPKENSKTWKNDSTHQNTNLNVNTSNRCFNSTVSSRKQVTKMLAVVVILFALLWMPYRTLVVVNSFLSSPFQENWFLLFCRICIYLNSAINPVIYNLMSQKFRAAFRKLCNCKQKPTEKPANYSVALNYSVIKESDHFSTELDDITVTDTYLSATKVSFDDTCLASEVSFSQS
Source text: National Center for Advancing Translational Sciences [NCATS]
NIH Chemical Genomics Center [NCGC]
U.S. Environmental Protection Agency [EPA]
National Institutes of Environmental Health Sciences [NIEHS]
National Toxicology Program [NTP]
U.S. Food and Drug Administration [FDA]
Thyrotropin-releasing hormone (TRH) receptor (TRHR) is a G-protein-coupled receptor which binds the tripeptide thyrotropin releasing hormone. TRHR is found in the brain and, when bound by TRH, acts (through phospholipase C) to increase intracellular inositol trisphosphate. It plays a crucial role in the anterior pituitary where it controls the synthesis and secretion of thyroid stimulating hormone and prolactin. The TRHR-Hek293 assay is a cell-based assay, and it has the potential to screen G protein-coupled receptors. A compound/drug can either activate (agonist) or suppress (antagonist) GPCRs that can be monitored by levels of intracellular calcium. In this assay, the Tox21 10K compound library was screened to identify potential TRHR antagonists.
Tox21 Assay Protocol Summary:
The TRHR-Hek293 cells were dispensed at 1500cells/4uL/well in 1536-well black-clear bottom plates using a Multidrop dispenser. After the assay plates were incubated at a 37 C/5% CO2 incubator for 18 hours, 4 uL of Dye-Loading Solution was added to each well. The plates were incubated at 37 C for 2 hours. For agonist mode, 23 nL of compounds dissolved in DMSO, positive controls or DMSO only was transferred to the assay plate by a pin tool. The fluorescence intensity in the plates was measured using FDSS 7000EX kinetic plate reader for 3 min at 1 sec intervals. For antagonist mode, 23 nL of compounds dissolved in DMSO, positive controls or DMSO only was transferred to the assay plate by a pin tool. After 5 min incubation at room temperature, 1 uL of TRH was added on the top of the cell/compound mixtures to achieve a final agonist concentration of 1 nM. The fluorescence intensity in the plates was measured using FDSS 7000EX kinetic plate reader for 3 min at 1 sec intervals. Each test compound was measured at 15 concentrations and in triplicates.
For `OC(c1ccccc1)(c1ccccc1)C1CCNCC1`, the “activity, negative = inhibition” value was -4.49% [at 23.6 µM]. For `COP(=S)(OC)Oc1c(Cl)cc(C)cc1Cl`, the “activity, negative = inhibition” value was -17.6%. For `COCC(=O)N(c1c(C)cccc1C)N1CCOC1=O`, the “activity, negative = inhibition” value was -7.99%. With `CC(C)[N+](=O)[O-]` the “activity, negative = inhibition” value was 2.21%. In the case of `C[N+](C)=CCl`, the “activity, negative = inhibition” value is reported as 0.163%. With `CCOP(=O)(OCC)OP(=O)(OCC)OCC` the “activity, negative = inhibition” value was 2.42%. In the case of `COC(=O)c1ccccc1S(=O)(=O)NC(=O)N(C)c1nc(C)nc(OC)n1`, the “activity, negative = inhibition” value is reported as 3.3%. For `CCCCc1ccc(O)cc1`, the “activity, negative = inhibition” value was 0.671%. With `CC(=O)[C@H]1CC[C@H]2[C@@H]3CC[C@H]4C[C@H](O)CC[C@]4(C)[C@H]3C(=O)C[C@]12C` the “activity, negative = inhibition” value was 1.86% [at 23.6 µM]. `Oc1c(Cl)cccc1Cl` was tested, and the “activity, negative = inhibition” value was 5.27%. With `C#CCN1C(=O)COc2cc(F)c(N3C(=O)C4=C(CCCC4)C3=O)cc21` the “activity, negative = inhibition” value was -7.56%. With `O=[N+]([O-])c1cccc2c([N+](=O)[O-])cccc12` the “activity, negative = inhibition” value was -4.45%. For `CC(COc1ccc(Oc2ccccc2)cc1)Oc1ccccn1` (stereo not given), the “activity, negative = inhibition” value was 0.0987%. In the case of `CNC(=O)Oc1ccc(N(C)C)c(C)c1`, the “activity, negative = inhibition” value is reported as 21.5%. With `OCCBr` the “activity, negative = inhibition” value was 2.57%. `O=C(O)c1cccc(Cl)c1` was tested, and the “activity, negative = inhibition” value was 0.648%. `Nc1n[nH]c(N)n1` was tested, and the “activity, negative = inhibition” value was -0.074%. `CNNC` was tested, and the “activity, negative = inhibition” value was 1.17%. In the case of `OCCSCSCCO`, the “activity, negative = inhibition” value is reported as -5.54%. In the case of `c1coc(-c2nc3ccccc3[nH]2)c1`, the “activity, negative = inhibition” value is reported as 1.2%. With `CN1CCC(N(Cc2ccccc2)c2ccccc2)CC1` the “activity, negative = inhibition” value was -2.19% [at 23.6 µM]. For `N#CCCC#N`, the “activity, negative = inhibition” value was 8.91%. `CSc1nc(N=[N+]=[N-])nc(NC(C)C)n1` was tested, and the “activity, negative = inhibition” value was -2.35%. For `O=C(CCN1CC1)OCC(CO)(COC(=O)CCN1CC1)COC(=O)CCN1CC1`, the “activity, negative = inhibition” value was -3.33%. In the case of `[Cl][Sn]([Cl])([Cl])[Cl]`, the “activity, negative = inhibition” value is reported as -3%. For `CCN(Cc1ccc(Cl)nc1)/C(=C/[N+](=O)[O-])NC`, the “activity, negative = inhibition” value was 0.951% [at 23.6 µM]. In the case of `CC(C)CC(N(C)C)C1(c2ccc(Cl)cc2)CCC1` (stereo not given), the “activity, negative = inhibition” value is reported as -0.292% [at 23.6 µM]. `CCS(=O)(=O)C(C)(C)S(=O)(=O)CC` was tested, and the “activity, negative = inhibition” value was 4.17% [at 23.6 µM]. With `CC(C)CP(=S)(S)CC(C)C` the “activity, negative = inhibition” value was -9.02%. For `CSc1ccc(C(=O)C(C)(C)N2CCOCC2)cc1`, the “activity, negative = inhibition” value was 9.15%. `ClC(Cl)Br` was tested, and the “activity, negative = inhibition” value was 1.93%. `N#CC(O)c1ccccc1` (stereo not given) was tested, and the “activity, negative = inhibition” value was 3.08%. With `COc1ccc2c(c1OC)CN1CCc3cc4c(cc3C1C2)OCO4` (stereo not given) the “activity, negative = inhibition” value was -5.98% [at 23.6 µM]. `Cc1ccccc1CO[C@@H]1C[C@@]2(C(C)C)CC[C@]1(C)O2` was tested, and the “activity, negative = inhibition” value was -1.25%. For `O=C(N[C@H]1CN2CCC1CC2)c1cc2ccoc2cn1`, the “activity, negative = inhibition” value was 2.54%. In the case of `COP(=S)(OC)Oc1ccc(S(N)(=O)=O)cc1`, the “activity, negative = inhibition” value is reported as 1.91% [at 23.6 µM]. In the case of `Cc1ncsc1CCCl`, the “activity, negative = inhibition” value is reported as -2.67% [at 23.6 µM]. In the case of `Cc1nc(N)nc(N)n1`, the “activity, negative = inhibition” value is reported as -1.69%. `CNCC(=O)c1ccc(O)c(O)c1` was tested, and the “activity, negative = inhibition” value was 4.88% [at 23.6 µM]. For `N#Cc1c(Cl)cccc1Cl`, the “activity, negative = inhibition” value was -2.47%.
